Assay outcomes as filed in PubChem BioAssay.
Shown are actives, neighbours in structure and some others; about 7.9% of the full set was active somewhere.
Hedgehog inh: Hedgehog pathway signaling inhibitors, primary screen, luminescence, Shh-LIGHT2 cells, Gli-luciferase; AID 2313, 2010; 2.1% of 22,000 active; Shh-LIGHT2 Gli-luciferase reporter, 30 h; inhibition, % (no concentration beside the values);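 active = mean inhibition across valid replicates above about 65%, limit read from the data; inconclusive = mean under the limit, yet half or more replicates past it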;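 note: pathway switched on by Shh-conditioned medium diluted 1 in 25 in low serum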
NOMO-1 viab: NOMO-1 AML cell viability reduction, primary screen, STK33 inhibitor project, CellTiter-Glo luminescence; NOMO-1 AML viability, 72 h; inhibition, % (test concentration not listed); 7.5% of 37,000 active; in the data active = inhibition above about 80%; inconclusive = no clear call, values can overlap the other calls
PD-1 reversal: activators reversing PD-1 mediated T-cell inhibition, primary screen, luminescence, primary human CD4 T cells, PD-L1 beads | CellTiter-Glo 96 h | activation, % (concentration not given with the values) | 29,000 tested, under 10 active | AID 2316, 2010; call rule not given here;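 note: 0% = median vehicle wells and 100% = positive control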
MITF inh: inhibitors of MITF, primary screen, MITF inhibitor project, cell-based, luminescence; TRPM1 promoter luciferase, 24 h; inhibition, % (concentration not given with the values); 0.28% of 37,000 active; in the data active = inhibition above about 85%; inconclusive = no clear call, values can overlap the other calls; inactive = below about 68%;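 note: human melanocyte line stably carrying TRPM1 promoter luciferase reporter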
Starred values were filed as active, the others as inactive; ? = inconclusive; nt = not tested or not shown.

SMILES	Hedgehog inh	NOMO-1 viab	PD-1 reversal	MITF inh
C[C@H](CO)N1C[C@H](C)[C@H](CN(C)C(=O)NC2CCCCC2)Oc2c(NC(=O)Nc3cccc4ccccc34)cccc2C1=O	-45.8	97.0*	-5.5	49.3
O=C(CN1CCN(C2CCCC2)CC1)Nc1ccc([N+](=O)[O-])cc1C(=O)Nc1ccccc1F	nt	23.6	nt	-3.4
Cc1cc(C)c(S(=O)(=O)NCC(=O)Nc2ccc(C(C)C)cc2)c(C)c1	nt	94.5*	-5.7	5.8
CC(C)NC(=O)N(C)C[C@H]1Oc2c(NC(=O)NC3CCCCC3)cccc2C(=O)N([C@H](C)CO)C[C@H]1C	68.6*	-7.0	0.5	1.9
Cc1nnc2sc(-c3ccccc3NC(=S)NC(=O)CC34CC5CC(CC(C5)C3)C4)nn12	nt	24.2	nt	-9.6
C#CCOc1ccc(C(Nc2ccccn2)c2ccc3cccnc3c2O)cc1 (stereo unspecified)	nt	112.8*	nt	43.2
O=C(O[C@H]1[C@H](Oc2ccccc2COC(=O)C2(O)C=CCCC2=O)O[C@H](CO)[C@@H](O)[C@@H]1O)c1ccccc1 (stereo partly specified)	53.1	120.6*	-4.1	31.1
Cc1c(CO)c2ccccc2n1Cc1ccccc1C#N	nt	120.9*	-5.4	13.7
O=C(CC1(O)C(=O)N(Cc2cccc3ccccc23)c2ccccc21)c1ccccc1[N+](=O)[O-] (stereo unspecified)	nt	114.5*	-4.0	51.3
NC(=O)CSc1nnc(-c2cccnc2)s1	nt	4.3	1.0	-24.3
C[C@@H]1CN([C@@H](C)CO)C(=O)Cc2cc(NC(=O)Nc3ccc(C(F)(F)F)cc3)ccc2O[C@@H]1CN(C)Cc1ccc(Oc2ccccc2)cc1	15.1	127.6*	-0.9	5.2
C[C@H]1CN([C@@H](C)CO)C(=O)c2cccc(NC(=O)c3nc4ccccc4s3)c2O[C@H]1CN(C)C(=O)Nc1ccc(C(F)(F)F)cc1	33.4	109.5*	-4.8	4.9
C/C(=N\O)C12CC3(C)CC(C)(CC(C)(C3)C1)C2	-20.3	120.2*	-2.2	-16.7
COc1ccc(NC(=O)COc2ccccc2Cl)c([N+](=O)[O-])c1	nt	4.2	nt	-59.2
O=C(Nc1ccccc1C(=O)O)c1cccc(S(=O)(=O)Nc2cccc(C(F)(F)F)c2)c1	nt	20.9	0.1	5.9
C[C@@H]1CN([C@@H](C)CO)C(=O)c2cccc(NC(=O)CCCCCC(=O)Nc3ccccc3N)c2O[C@H]1CN(C)Cc1ccc2c(c1)OCO2	nt	117.3*	-1.0	55.3
C[C@@H]1CN([C@@H](C)CO)C(=O)c2cc(NC(=O)Nc3ccc(C(F)(F)F)cc3)ccc2O[C@H]1CN(C)Cc1ccc(Cl)c(Cl)c1	26.7	115.5*	-3.8	26.6
O=C(CC1(O)C(=O)N(CCc2ccccc2)c2ccc(Br)cc21)c1ccncc1 (stereo unspecified)	nt	114.3*	nt	-1.7
N#Cc1cccc(C#N)c1Oc1ccc(S(=O)(=O)NCc2ccco2)cc1	0.8	33.2	-0.6	10.7
C[C@H]1CN([C@@H](C)CO)C(=O)Cc2cc(NC(=O)Nc3cccc4ccccc34)ccc2O[C@H]1CN(C)Cc1ccc(C(=O)Nc2ccccc2N)cc1	nt	105.2*	-1.2	10.7
CSc1sc(C(=O)NN)cc1-c1nc(C)cs1	5.1	28.3	0.0	3.9
COc1cc(OC)cc(-c2nc(N)c3c(C)c(-c4ccc(OC)c(OC)c4)sc3n2)c1	23.7	115.1*	-7.2	22.6
N=c1oc2ccccc2cc1C(=O)Nc1ccc(F)cc1	nt	119.9*	-1.8	44.0
COc1ccc(S(=O)(=O)Nc2ccc3c(c2)C(=O)N([C@H](C)CO)C[C@@H](C)[C@H](CN(C)Cc2ccc(C(=O)Nc4ccccc4N)cc2)O3)cc1	nt	-1.2	2.0	2.7
O=C(Nc1sc2c(c1C(=O)NCc1ccco1)CCCC2)c1ccc([N+](=O)[O-])cc1	nt	14.8	0.8	12.3
SMILES	Hedgehog inh	NOMO-1 viab	PD-1 reversal	MITF inh
CC(C)=CCCC(C)(O)C1Cc2cc(C(=O)O)cc(CC=C(C)C)c2O1 (stereo unspecified)	-20.2	nt	nt	nt
C[C@@H]1CN([C@H](C)CO)C(=O)c2cccc(NC(=O)c3nc4ccccc4s3)c2O[C@H]1CN(C)Cc1ccc(C(=O)O)cc1	-16.7	11.4	-1.5	4.9
Cc1ccc(NC(=O)CCC(=O)c2ccc(Oc3ccccc3)cc2)cc1	nt	12.0	-0.3	10.0
O=c1[nH]c(=S)[nH]c(O)c1C=Nc1cccc(O)c1	-8.4	11.4	0.0	-4.2
COc1cc(-c2coc3cc(OCc4ccccc4)c(OC)c(O)c3c2=O)cc(O)c1OC	31.5	27.8	nt	-31.1
C[C@H]1CN([C@@H](C)CO)C(=O)c2cc(NS(=O)(=O)c3ccc(Cl)cc3)ccc2O[C@@H]1CN(C)Cc1ccc(C(F)(F)F)cc1	7.7	110.7*	-5.6	4.5
CCCc1ccc(O)c(N)c1	26.1	123.8*	-6.6	15.1
COC(=O)C(Cc1c[nH]c2ccccc12)NS(=O)(=O)c1cccc2nonc12 (stereo unspecified)	-22.5	-16.4	1.1	2.9
CNC(=O)C1OC(C)(C(C)(C)C)OC1C(=O)NC (stereo unspecified)	nt	-27.4	-0.1	1.8
C[C@@H]1CN([C@H](C)CO)C(=O)c2cccc(NC(=O)Nc3ccc(F)cc3)c2O[C@H]1CN(C)Cc1ccc(Cl)c(Cl)c1	-25.9	95.8*	-3.1	26.8
O=c1[nH]c2ccccc2n1CCCSc1nnc2c(n1)[nH]c1ccccc12	nt	20.1	nt	-5.0
COc1ccc([N+](=O)[O-])c(NC(=O)c2cnn3c(C(F)F)cc(-c4ccc(C)cc4)nc23)c1	nt	22.1	nt	28.5
O=[N+]([O-])c1cccc(NC(=S)NCc2cn(-c3ccccc3)nc2-c2ccccc2)c1	nt	97.1*	-0.1	76.2
C[C@H]1CN([C@@H](C)CO)C(=O)Cc2cc(NC(=O)CCCN(C)C)ccc2O[C@@H]1CN(C)Cc1ccc(Oc2ccccc2)cc1	47.2	24.6	nt	-5.3
C[C@@H]1CN([C@@H](C)CO)C(=O)c2cccc(N(C)C)c2O[C@@H]1CN(C)Cc1ccc(C(=O)Nc2ccccc2N)cc1	nt	127.7*	-1.8	12.2
